Results: PubChem BioAssay (NCATS)
Inconclusive results are not listed. Activity calls are given as the source filed them. Calls follow the shape of the dose curve; as a rule, active = well fitted inhibition curve with a large enough effect; inconclusive = small, poorly fitted or top-dose-only effect; inactive = no such curve, though single readings can be large or run the other way.

assay: qHTS for Inhibitors of the Aldehyde Dehydrogenase Family (ALDH1A2, ALDH1A3, ALDH2, ALDH3A1) (AID 2061307); conditions: ALDH inhibition qHTS; series mostly up to 50.3 µM; also: nearly all actives have a fitted effect of over 50% in size; as to Potency: test system not described further here
Potency is read from the fitted curve at half-maximal effect.

SMILES	Potency
COc1cc(O)c(C(CC(=O)N2CC(C)CC(C)C2)c2cccc(NS(C)(=O)=O)c2)c(OC)c1 (stereo unspecified)	3.66 µM (active)
O=S(=O)(c1ccccc1)N1CCC(N(CCc2ccccc2)Cc2ccccc2)CC1	0.708 µM (active)
Cc1ccc2c(=O)cc(C(=O)Nc3cccc(C(F)(F)F)c3)oc2c1C	inactive
Cc1sc(-n2nc(-c3ccccc3)c(Cc3ccc(S(N)(=O)=O)cc3)c2N)nc1C(=O)O	inactive
COc1ccc(C(=O)O/N=C(\N)c2ccccn2)cc1	0.538 µM (active)
Cc1nc(-c2ccc(Cl)s2)sc1C(=O)Nc1ccc(C(N)=O)c(F)c1	inactive
c1coc(-c2ccc3nncn3c2)c1	8.96 µM (active)
Cc1c(P(=S)(c2ccccc2)c2ccccc2)[n+]2ccccc2n1C/C=C/c1ccc2ccccc2c1	3.55 µM (active)
Cc1c(P(=S)(c2ccccc2)c2ccccc2)[n+]2ccccc2n1C/C=C/c1ccc(C(F)(F)F)cc1	7.94 µM (active)
Cc1nc2cc(NS(=O)(=O)c3cc(C(=O)O)ccc3C)ccc2o1	12.6 µM (active)
CCN1CCN(C2c3ccccc3-c3ccc(Br)cc32)CC1 (stereo unspecified)	inactive
O=C(Nc1ccc(-c2nnc3n2CCCC3)cc1)Nc1ccccc1Br	8.91 µM (active)
Cc1ccccc1C(=O)n1ccc2cc(-c3cccc(NC(=O)Cc4ccccc4)n3)cnc21	inactive
CSc1ncc(CNc2cc([N+](=O)[O-])ccc2C)c(N)n1	17.8 µM (active)
Cc1ccc(-c2cc(C(=O)O)c3cccc(C)c3n2)cc1	7.12 µM (active)
O=C(Nc1nc2ccc(Cl)cc2s1)c1cc(=O)c2ccccc2o1	inactive
